Assay outcomes (PubChem BioAssay)
aSyn 5UTR act: Activators working through SNCA 5'UTR binding (MLPCN) | alpha-synuclein 5'UTR reporter, activators screen | activity score, % (tested at 7.5 µM), hits read low | actives 7.1% (n = 300,000); in the data active = activity score below about -60%
Large screens that a line does not name were inactive. A selection follows.

COc1ccc(NC(=O)c2[nH]c(C)c(C(C)=O)c2C)cc1Cl	aSyn 5UTR act -77
O=C(NC1CCC(O)CC1)c1ccc(-c2ccc(Cl)cc2)o1 (centres undefined)	aSyn 5UTR act -112
CN(CC(=O)N1CCCCCC1)S(=O)(=O)c1ccccc1	aSyn 5UTR act -68
O=C(Nc1ccccc1Cl)c1csc(-c2cccnc2)n1	aSyn 5UTR act -70
O=C(CNCc1ccccc1Cl)Nc1ccc2c(c1)OCCO2	aSyn 5UTR act -116.6
CCC(=O)NC(c1ccccc1OC)c1ccc2cccnc2c1O (centres undefined)	none
COc1cc(/C=N/NC(=O)c2ccncc2)ccc1OCC(=O)Nc1cccc([N+](=O)[O-])c1	aSyn 5UTR act -111
O=C(c1ccccc1)c1ccc2c(c1)OCCCO2	aSyn 5UTR act -63.6
O=C(Nc1cnc2ccccc2c1)c1cccnc1	aSyn 5UTR act -101
C#CCn1cc(/C=N/Nc2nc3ccccc3[nH]2)c2ccccc21	aSyn 5UTR act -383
Fc1cc(F)c2nc(N3CCCCC3)sc2c1	aSyn 5UTR act -98
COc1cccc(NC(=O)CSc2ccccn2)c1	aSyn 5UTR act -144.3
Cc1nnc(SCC(=O)Nc2sc3c(c2C#N)CCCCC3)n1N	aSyn 5UTR act -74.1
CC(=O)Oc1ccc2c(=O)c(-c3ccccc3)coc2c1	aSyn 5UTR act -146
COCCCNC(=S)N/N=C/c1ccc(N(C)C)cc1Cl	aSyn 5UTR act -107
COc1ccc(NC(=O)CCC(=O)Nc2ccc3nc(N4CCOCC4)cc(C)c3c2)c(OC)c1	aSyn 5UTR act -94
COc1c(C(=O)NNC(=O)c2ccccc2Cl)csc1Br	aSyn 5UTR act -85.5
CCc1ccc2nc(NC(=O)CSCc3c(C)noc3C)sc2c1	aSyn 5UTR act -73
COC(=O)c1ccc(N)c(N=CC2=C(O)CC(C)(C)CC2=O)c1	aSyn 5UTR act -172
Cc1cc(C2=NNC(=NC3CC3)SC2)c(C)n1-c1ccccc1F	none
CC(=O)N/N=C/c1ccccc1OCCOc1cccc(C)c1	aSyn 5UTR act -76
O=C(CN1CCCC1)Nc1nc(-c2ccc3c(c2)CCN3C(=O)c2ccccc2F)cs1	aSyn 5UTR act -123
COc1ccc(NC(=O)c2cccs2)cc1	aSyn 5UTR act -148.7
COc1ccc(N=Nc2[nH]c3ccc(C)cc3c2O)cc1	aSyn 5UTR act -124.9
CCOC(=O)C(=CNc1ccc(C(F)(F)F)cc1Cl)C(=O)OCC	aSyn 5UTR act -97
COc1ccc(-n2cc(-c3ccccc3)[nH]c2=S)cc1	aSyn 5UTR act -90.9
Cc1cccc(/C(N)=N/OC(=O)c2ccc(F)cc2)c1	aSyn 5UTR act -141
Cn1cccc1C(=O)C(=O)Nc1ccc(F)c(F)c1	aSyn 5UTR act -176
CCN(CC)c1nc(C#N)cc(-c2ccc(OC)cc2)n1	aSyn 5UTR act -68.8
COc1ccc(-c2nc(C#N)c(NC(C)C)o2)cc1	aSyn 5UTR act -68.4
COc1ccc(C2N=C(c3ccccc3)NO2)cc1OC (centres undefined)	aSyn 5UTR act -141.5
Cc1ccc(C(=O)Nc2ncccc2O)o1	aSyn 5UTR act -84
Cc1nn(-c2ccccc2)c(Cl)c1/C=N/NC(=O)c1ccc(NS(=O)(=O)c2cccs2)cc1	aSyn 5UTR act -109.5
COc1ccc(-c2ccc(-c3noc(C)n3)c(OC)n2)cc1	aSyn 5UTR act -145.9
O=C(NCCCN1CCCC1=O)C(=O)Nc1cccc(F)c1	aSyn 5UTR act -107
C#CCn1c(C)cc(C)c(S(=O)(=O)c2ccccc2)c1=O	aSyn 5UTR act -73
Cn1cccc1C(=O)C(=O)Nc1cc(Cl)cc(Cl)c1	aSyn 5UTR act -155
Nc1cccc(-c2cn3cc(C(F)(F)F)cc(Cl)c3n2)c1	aSyn 5UTR act -100
CC(=O)c1cnc(-c2ccccc2Cl)s1	aSyn 5UTR act -81.6
CCOC(=O)c1cnc2cc(-c3ccc(Br)cc3)nn2c1C	aSyn 5UTR act -131.3
CCCCNC(=S)Nc1ccc(SC(F)F)cc1	aSyn 5UTR act -164
c1ccc(Cc2nc(-c3ccccn3)no2)cc1	aSyn 5UTR act -98.2
COc1ccc(CN2CCN(Cc3cccn3-c3ncccn3)CC2CCO)c(C)c1C (centres undefined)	none
Cc1nnnn1/C(=C\c1ccccc1)C(=O)OCC(=O)Nc1ccc(Cl)cc1F	aSyn 5UTR act -71
COc1ccc(-c2noc(C3CCCN(C(=O)Nc4ccccc4)C3)n2)cc1 (centres undefined)	aSyn 5UTR act -101.8
Cc1ccc(C(=O)Nc2scc(-c3ccccc3)c2C(=O)O)cc1	aSyn 5UTR act -91.8
Cc1c(Cl)cccc1NC(=O)c1cc(C2CC2)on1	aSyn 5UTR act -207
Cc1ccc(C(=O)/C=C/Nc2ccccc2C(N)=O)o1	aSyn 5UTR act -200
c1csc(-c2nc3ccccc3s2)c1	aSyn 5UTR act -148
Cc1cc(C(=O)CS(=O)(=O)c2ccccc2)cc(C)c1O	aSyn 5UTR act -85
Nc1ccc2c(c1)COc1ccccc1O2	aSyn 5UTR act -133
COc1ccc(-c2nnc(-c3cccs3)o2)cc1OC	aSyn 5UTR act -148
Cn1cc(Cl)cc(C(=O)Nc2ccccc2)c1=O	aSyn 5UTR act -133
CCN1CCN(c2ccc(NC(=O)c3ccc(Br)o3)cc2)CC1	aSyn 5UTR act -91.2
Cc1cc(Cl)c2oc(C(=O)NCCC3CCCCO3)c(C)c2c1 (centres undefined)	aSyn 5UTR act -63
CC1CCN(Cc2c(C(=O)N/N=C/c3cc(Cl)ccc3O)nnn2-c2nonc2N)CC1	none
O=C(CC(=O)c1ccccc1)Nc1ccccn1	aSyn 5UTR act -130
NC(=O)N/N=C/c1ccc2cccc(OCc3ccccc3)c2n1	none
O=C(COc1ccccc1)Nc1ccc2c(c1)nc1n2CCOC1	aSyn 5UTR act -85.1
O=C1CCCCCN1Cc1nnc(SCc2nc3ccccc3s2)n1-c1ccccn1	aSyn 5UTR act -109
O=C(Nc1nc(COc2ccccc2)cs1)C1CCC1	aSyn 5UTR act -103
Cc1cccc(-c2nc(C#N)c(N3CCCCC3)o2)c1	aSyn 5UTR act -186.8
O=C(Nc1ccc(Cl)cc1F)c1cccc2ccccc12	aSyn 5UTR act -63
Cc1ccc(C)c(NC(=O)c2cc3ccccc3o2)c1	aSyn 5UTR act -172
Cc1ccccc1Nc1nnc(SCC(=O)Nc2ccccc2[N+](=O)[O-])s1	aSyn 5UTR act -81.3
CCOc1ccc(-c2cc(CCCC(=O)Nc3cccc(OC)c3)no2)cc1	none
Cc1cccc(NC(=O)c2ccc(N(C)C3CCCCC3)c([N+](=O)[O-])c2)n1	aSyn 5UTR act -64
Cc1cc(C(=O)N/N=C/c2cc(Cl)cc([N+](=O)[O-])c2O)c2ccccc2n1	aSyn 5UTR act -63
O=C(c1ccco1)N1CCN(c2ccc(N3CCCCC3)nn2)CC1	aSyn 5UTR act -133.1
CCn1nc(C)c(CNC(=O)Nc2ccc3c(c2)OCO3)c1C	aSyn 5UTR act -70
CCN(CC)c1ccc(/C=N/NC(=S)NCc2ccc(OC)cc2)cc1	aSyn 5UTR act -75.8
Cc1onc(-c2ccccc2Cl)c1C(=O)NCc1ccco1	aSyn 5UTR act -80
Cc1ccc(NC(=O)CCCc2ccccc2)nc1	aSyn 5UTR act -99.6
COc1ccc2c(c1)C(C)=CC(C)(C)N2S(=O)(=O)c1ccc(NC(C)=O)cc1	none
Clc1ccc(-c2noc(CN3CCOCC3)n2)cc1	aSyn 5UTR act -86
